Each structure is given as a SMILES string. The source made the active and inactive calls. How the source made its calls: active means hit-call score of the fitted dose curve at least 0.9, where 1 is the maximum; inactive means score below 0.9.

Read-out in test [1]: Epidermal growth factor receptor (EGFR), EGFR (gene 1956)
In words: BSK_hDFCGF_EGFR: BioMAP Diversity Plus: hDFCGF Assay for Epidermal growth factor receptor (EGFR) Biomarker Activity (AID 2283057). Particulars: primary human foreskin fibroblasts; actives raise or lower the signal. In a few lines:
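Dosing human primary skin fibroblasts, then measuring surface EGFR by ELISA at 24 h, gives the endpoint; gains and losses relative to DMSO were fitted in both directions.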

Read-out in test [2]: Interleukin-8 (IL8), CXCL8 (gene 3576)
Description: BSK_hDFCGF_IL8: BioMAP Diversity Plus: hDFCGF Assay for Interleukin-8 (IL8) Biomarker Activity (AID 2283058). Particulars: primary human foreskin fibroblasts; actives raise or lower the signal. In a few lines:
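Cells used are human skin primary fibroblasts. Chemical is added, cultures run 24 h, then IL-8 is quantified by ELISA, and gain or loss versus DMSO control is fitted in both directions.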

Test [3] in a line: BSK_hDFCGF_Proliferation: Cell Proliferation Assessment in the BioMAP Diversity Plus: hDFCGF Assay (AID 2283059).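 Further: curves fitted for both rise and fall of signal versus DMSO baseline.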 Particulars: primary human foreskin fibroblasts. In a few lines: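 This proliferation readout used SRB total-protein staining of human foreskin fibroblasts […], normalized to DMSO with bidirectional curve fitting.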
A short description of test [4]: BSK_hDFCGF_SRB: Viability Assessment in the BioMAP Diversity Plus: hDFCGF Assay (AID 2283061).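 Further: cells exposed to compound for 24 h before the read.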 To be noted: primary human foreskin fibroblasts. In a few lines:
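Readout is SRB absorbance at 560 nm, reflecting total protein in parallel cultures of human foreskin fibroblasts harvested 24 h after chemical dosing. Activity was fitted bidirectionally relative to DMSO.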

Read-out in test [5]: TIMP metallopeptidase inhibitor 1 (TIMP1), TIMP1 (gene 7076)
In words: BSK_hDFCGF_TIMP1: BioMAP Diversity Plus: hDFCGF Assay for TIMP metallopeptidase inhibitor 1 (TIMP1) Biomarker Activity (AID 2283062). To be noted: primary human foreskin fibroblasts; actives raise or lower the signal. In a few lines: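 Human skin fibroblasts (primary), hDFCGF system; compound exposure 24 h; TIMP-1 by ELISA; bidirectional fit vs DMSO negative control; overt cytotoxicity by SRB in parallel wells.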

Read-out in test [6]: Vascular cell adhesion molecule 1 (VCAM1), VCAM1 (gene 7412)
In words: BSK_hDFCGF_VCAM1: BioMAP Diversity Plus: hDFCGF Assay for Vascular cell adhesion molecule 1 (VCAM1) Biomarker Activity (AID 2283065).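 On AC50: VCAM-1 protein level quantified by ELISA after 24 h chemical exposure.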 To be noted: primary human foreskin fibroblasts; actives raise or lower the signal. In a few lines: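 Human foreskin fibroblast primary cells, chemical exposure 24 h; VCAM-1 by ELISA; bidirectional fit, DMSO = negative control/baseline.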

Read-out in test [7]: Plasminogen activator inhibitor-1 (PAI1), SERPINE1 (gene 5054)
Description: BSK_hDFCGF_PAI1: BioMAP Diversity Plus: hDFCGF Assay for Plasminogen activator inhibitor-1 (PAI1) Biomarker Activity (AID 2283066). To be noted: primary human foreskin fibroblasts; actives raise or lower the signal. In a few lines:
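Fibroblasts from human foreskin were treated with test chemical. After 24 h, PAI-1 was measured by ELISA. Activity was fitted in both directions relative to DMSO.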

Read-out in test [8]: Intercellular Adhesion Molecule 1 (ICAM1), ICAM1 (gene 3383)
In words: BSK_KF3CT_ICAM1: BioMAP Diversity Plus: KF3CT Assay for Intercellular Adhesion Molecule 1 (ICAM1) Biomarker Activity (AID 2283067). To be noted: primary human keratinocytes with fibroblasts; actives raise or lower the signal. In a few lines:
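ICAM-1 levels are measured by ELISA 24 h after dosing a primary human co-culture of keratinocytes and foreskin fibroblasts. Activity in either direction is fitted relative to DMSO vehicle.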

Read-out in test [9]: Interferon-gamma inducible Protein 10 (IP10), CXCL10 (gene 3627)
In words: BSK_KF3CT_IP10: BioMAP Diversity Plus: KF3CT Assay for Interferon-gamma inducible Protein 10 (IP10) Biomarker Activity (AID 2283068). To be noted: primary human keratinocytes with fibroblasts; actives raise or lower the signal. In a few lines: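 Signal is secreted/surface IP-10 by ELISA in a human primary skin co-culture of keratinocytes and foreskin fibroblasts, taken 24 h post-dosing; DMSO served as negative control.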

Test [10] is described as follows: BSK_KF3CT_SRB: Viability Assessment in the BioMAP Diversity Plus: KF3CT Assay (AID 2283069).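 Further: read 24 h after compound addition; fitted for both signal gain and loss against DMSO baseline.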 Particulars: primary human keratinocytes with fibroblasts. In a few lines: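 Overt cytotoxicity is assessed as total protein by sulforhodamine B staining in parallel human skin co-cultures at 24 h after dosing. DMSO serves as negative control and baseline.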
Read-out in test [11]: TIMP metallopeptidase inhibitor 2 (TIMP2), TIMP2 (gene 7077)
In words: BSK_KF3CT_TIMP2: BioMAP Diversity Plus: KF3CT Assay for TIMP metallopeptidase inhibitor 2 (TIMP2) Biomarker Activity (AID 2283071). Particulars: primary human keratinocytes with fibroblasts; actives raise or lower the signal. In a few lines:
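Chemicals were dosed onto human skin primary co-cultures of keratinocytes and foreskin fibroblasts, and TIMP-2 was measured by ELISA after 24 hours. Activity in either direction was fitted relative to DMSO.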

Read-out in test [12]: C-C motif chemokine 2 (Homo sapiens) (UniProt P13500)
In words: BSK_KF3CT_MCP1: BioMAP Diversity Plus: KF3CT Assay for Monocyte Chemoattractant Protein 1 (MCP1/CCL2) Biomarker Activity (AID 2283073). To be noted: primary human keratinocytes with fibroblasts; actives raise or lower the signal. In a few lines: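 ELISA readout of MCP-1 after 24 h chemical dosing of a human skin primary co-culture of keratinocytes and foreskin fibroblasts. Activity was fitted in both directions against DMSO.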

Read-out in test [13]: Matrix Metallopeptidase 9 (MMP9), MMP9 (gene 4318)
In words: BSK_KF3CT_MMP9: BioMAP Diversity Plus: KF3CT Assay for Matrix Metallopeptidase 9 (MMP9) Biomarker Activity (AID 2283074).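 On AC50: MMP9 protein level quantified by ELISA in the co-culture.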 To be noted: primary human keratinocytes with fibroblasts; actives raise or lower the signal. In a few lines:
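Values come from bidirectional fitting relative to DMSO of MMP-9 levels, which were measured by ELISA. Measurements were taken 24 h after chemical dosing of a keratinocyte and foreskin fibroblast co-culture.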

Read-out in test [14]: urokinase plasminogen activator (uPA), PLAU (gene 5328)
In words: BSK_KF3CT_uPA: BioMAP Diversity Plus: KF3CT Assay for urokinase plasminogen activator (uPA) Biomarker Activity (AID 2283075). Particulars: primary human keratinocytes with fibroblasts; actives raise or lower the signal. In a few lines: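 Values derive from bidirectional fitting against DMSO controls. Keratinocyte/foreskin fibroblast co-cultures received chemical; 24 h later uPA was detected by ELISA, with SRB total-protein staining in parallel wells for overt cytotoxicity.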

Read-out in test [15]: E-selectin (Homo sapiens) (UniProt P16581)
Description: BSK_LPS_Eselectin: BioMAP Diversity Plus: LPS Assay for Eselectin Biomarker Activity (AID 2283077). To be noted: primary human HUVEC with PBMC; actives raise or lower the signal. In a few lines: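 Primary human vascular co-culture (endothelium plus PBMC) was dosed with chemical, then E-selectin quantified by ELISA at 24 h. Endpoint values derive from bidirectional curve fitting relative to DMSO.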

Read-out in test [16]: Interleukin-8 (IL8), CXCL8 (gene 3576)
Description: BSK_LPS_IL8: BioMAP Diversity Plus: LPS Assay for Interleukin-8 (IL8) Biomarker Activity (AID 2283078). Particulars: primary human HUVEC with PBMC; actives raise or lower the signal. In a few lines: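 Readout is IL-8 by ELISA, taken 24 h after compounds were added to LPS-stimulated endothelial/PBMC co-cultures. Both increases and decreases relative to DMSO control were scored through bidirectional fitting.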

A short description of test [17]: BSK_LPS_SRB: Viability Assessment in the BioMAP Diversity Plus: LPS Assay (AID 2283079).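 Further: total protein by sulforhodamine B absorbance as a cytotoxicity measure; measured one day after compound addition; fitted in both directions against DMSO so loss or gain of signal counts.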 To be noted: primary human HUVEC with PBMC. In a few lines:
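Readout is SRB absorbance at 560 nm (0.1% stain, TCA-fixed parallel cultures) as a total-protein cytotoxicity measure. Cells: primary human umbilical vein endothelium plus peripheral blood mononuclear cells, 24 h after chemical exposure; DMSO served as baseline.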

Read-out in test [18]: Interleukin-1 alpha (IL1a), IL1A (gene 3552)
Description: BSK_LPS_IL1a: BioMAP Diversity Plus: LPS Assay for Interleukin-1 alpha (IL1a) Biomarker Activity (AID 2283080). Particulars: primary human HUVEC with PBMC; actives raise or lower the signal. In a few lines: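 ELISA read-out of IL-1 alpha from a human primary vascular co-culture (endothelium plus PBMC) under LPS, sampled 24 hours post-dosing. Activity was fitted in both directions relative to DMSO controls.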

The nature of test [19]: BSK_LPS_PGE2: BioMAP Diversity Plus: LPS Assay for Prostaglandin E2 (PGE2) Biomarker Activity (AID 2283082). To be noted: primary human HUVEC with PBMC; actives raise or lower the signal. In a few lines:
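Compounds were added to the LPS co-culture of endothelium and PBMC, and PGE2 was measured by ELISA after 24 h. Responses in either direction were fitted with DMSO as baseline.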

Read-out in test [20]: Macrophage colony-stimulating factor (MCSF), CSF1 (gene 1435)
In words: BSK_LPS_MCSF: BioMAP Diversity Plus: LPS Assay for Macrophage colony-stimulating factor (MCSF) Biomarker Activity (AID 2283083). Particulars: primary human HUVEC with PBMC; actives raise or lower the signal. In a few lines: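 ELISA readout of M-CSF after 24 h compound exposure in a human endothelial/PBMC co-culture. Activity, in either direction, is fitted relative to DMSO vehicle.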

Chain of E-selectin (Homo sapiens) (P16581 whole entry, looked up): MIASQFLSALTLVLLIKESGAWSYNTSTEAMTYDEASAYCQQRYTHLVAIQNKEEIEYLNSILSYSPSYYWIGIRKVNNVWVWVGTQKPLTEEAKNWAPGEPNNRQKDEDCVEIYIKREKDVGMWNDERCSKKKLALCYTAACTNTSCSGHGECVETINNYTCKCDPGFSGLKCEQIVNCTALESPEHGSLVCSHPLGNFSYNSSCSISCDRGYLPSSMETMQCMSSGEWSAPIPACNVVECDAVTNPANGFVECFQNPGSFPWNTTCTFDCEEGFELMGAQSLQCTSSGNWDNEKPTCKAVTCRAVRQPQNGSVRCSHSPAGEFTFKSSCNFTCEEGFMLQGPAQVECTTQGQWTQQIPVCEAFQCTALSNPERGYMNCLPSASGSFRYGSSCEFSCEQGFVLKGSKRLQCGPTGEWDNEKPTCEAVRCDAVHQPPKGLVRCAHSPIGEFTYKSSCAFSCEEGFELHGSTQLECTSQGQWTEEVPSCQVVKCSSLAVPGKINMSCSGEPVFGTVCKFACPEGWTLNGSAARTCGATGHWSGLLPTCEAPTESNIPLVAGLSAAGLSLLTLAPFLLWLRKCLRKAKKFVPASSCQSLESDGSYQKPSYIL

Turning to `Cc1cccnc1`, the outcome in [1], in test [2], in [3], in test [4], in test [5] and in test [6] was inactive. Besides, the outcome in [7], in [8], in test [9], in test [10], in [11] and in [12] was inactive. In addition, the outcome in test [13], in test [14], in test [15], in test [16], in test [17] and in [18] was inactive. In addition, the outcome in [19] and in test [20] was inactive.
Take `CCCCCCCCCCC1CO1` (stereo not given): the result in test [1] and in [19] was inactive. In addition, the concentration at half-maximal activity (AC50) in [2] is 28.5 µM (active); in test [3] it was 20 µM (active); in test [4], 27.6 µM (active); in test [5], 20 µM (active); in test [6] it was 25.7 µM (active); in [7] it was 20 µM (active). In addition, the AC50 in test [8] is 29.3 µM (active); in test [9], 4.61 µM (active); in test [10] it was 33.4 µM (active); in test [11] it was 24.2 µM (active); in test [12] it was 20 µM (active); in test [13], 36.1 µM (active). Moreover, the concentration at half-maximal activity (AC50) in test [14] was 28 µM (active); in test [15], 36.1 µM (active); in test [16] it was 37.5 µM (active); in test [17] it was 20 µM (active); in test [18], 31.8 µM (active); in test [20], 31.6 µM (active).
As for `CN(C)CCC(c1ccc(Cl)cc1)c1ccccn1` (stereo not given), the outcome in test [1], in [2], in [3], in [4], in test [5] and in test [6] was inactive. Also, the result in test [7], in test [8], in test [9], in test [10], in [11] and in test [12] was inactive. The outcome in test [13], in test [14], in test [15], in test [16], in [17] and in [18] was inactive. Also, the outcome in test [19] and in test [20] was inactive.

The values above are taken from PubChem BioAssay (EPA / NIEHS).
